# Laboratory results taken from PubChem BioAssay (NCATS).
# Values joined by “and” are separate entries in the source; they are usually repeats but may differ in a detail not shown here. Equal entries are not always repeated. A number with no mark means an inactive call. Results filed as inconclusive are left out. A call without a number means that no potency is given here. Active and inactive are the calls of the source. Calls come from the whole dose curve; as a rule, active = well fitted curve in the direction sought with a large enough effect; inconclusive = small, poorly fitted or top-dose-only effect, or another doubt; inactive = no such curve, though single readings can be large; an effect the other way counts as inactive or inconclusive.
# Tests used:
# [1] = Cellular Toxicity (caspase-3) Hek293 (AID 664); conditions: HEK293 caspase-3 activation, DMSO = 0%, 100 µM tamoxifen = 100%; at 92.2 µM (top of the series);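 note: cells exposed to compound for 16 h at 37 °C before readout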
# Method in brief: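 Activation of caspase-3/7 is measured as increased luminescence from cleaved peptide-aminoluciferin substrate in HEK293 cells treated 16 hours at 37 °C. AC50 values come from Hill-equation fits of concentration-response data.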
# [2] = Cellular Toxicity (caspase-3) N2a (AID 665); conditions: N2a cells, luminescence, normalized: DMSO 0%, 10 µM staurosporine 100%; series mostly up to 92.2 µM;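 note: compound exposure lasted 16 h at 37 °C before readout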
# Method in brief: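 Plated mouse neuroblastoma N2a cells received titrated compounds for 16 h in complete medium. Caspase activity was then detected with a peptide-aminoluciferin luminescent reagent.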
# [3] = Cellular Toxicity (caspase-3) NIH 3T3 (AID 666); conditions: NIH 3T3 caspase-3 activation, apoptosis/toxicity, 0% DMSO, 100% is 100 µM tamoxifen; series mostly up to 92.2 µM;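 note: caspase signal read after 16 h compound exposure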
# Method in brief: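 Concentration-response qHTS in NIH 3T3 mouse fibroblasts scores caspase-3/7 activation as rising luminescence after 16 hr compound exposure. Signals are scaled between DMSO-only and 100 uM tamoxifen.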
# [4] = Cellular Toxicity (caspase-3) Renal Proximal Tubule (AID 667); conditions: renal proximal tubule cells, primary cells freshly taken from rat, solvent-only wells 0%, staurosporine 100%; series mostly up to 91.7 µM;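 note: cells exposed to compound for 16 hours at 37 °C before detection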
# Method in brief: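 Caspase 3/7 activation measured by luminescent aminoluciferin release in primary rat proximal tubule cells after 16 hr compound exposure at 37 °C. AC50 from Hill-fitted concentration-response, scaled between DMSO and 10 uM staurosporine.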
# [5] = molecular target: Cytochrome P450 3A4 (Homo sapiens) (UniProt P08684); test: qHTS Assay for Inhibitors and Substrates of Cytochrome P450 3A4 (AID 884); conditions: recombinant CYP3A4, Luciferin-PPXE luminescence; series mostly up to 57.1 µM; note: nearly all actives have a fitted effect of over 50% in size; note: potency is the fitted concentration of half-maximal effect
# Chain of Cytochrome P450 3A4 (Homo sapiens) (P08684 whole entry, looked up): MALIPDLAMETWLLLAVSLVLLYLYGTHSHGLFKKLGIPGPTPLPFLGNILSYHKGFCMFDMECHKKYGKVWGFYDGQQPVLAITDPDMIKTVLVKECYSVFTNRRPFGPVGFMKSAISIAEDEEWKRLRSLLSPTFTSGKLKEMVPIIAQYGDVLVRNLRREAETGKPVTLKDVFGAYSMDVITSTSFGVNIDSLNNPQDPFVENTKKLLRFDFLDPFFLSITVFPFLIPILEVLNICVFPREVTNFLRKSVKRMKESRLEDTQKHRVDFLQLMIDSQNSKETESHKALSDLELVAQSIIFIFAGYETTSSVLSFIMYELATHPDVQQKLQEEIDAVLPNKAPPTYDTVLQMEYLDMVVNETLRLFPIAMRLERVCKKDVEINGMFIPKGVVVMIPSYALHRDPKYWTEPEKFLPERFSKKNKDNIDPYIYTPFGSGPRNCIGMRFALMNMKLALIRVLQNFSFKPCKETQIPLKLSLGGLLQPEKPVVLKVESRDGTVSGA
# Method in brief: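 20 nM human CYP3A4 with 25 uM Luciferin-PPXE (at KM) in 200 mM KPO4, preincubated 10 min with compound; NADPH regeneration started a 60 min RT reaction. Luciferin detected by luminescence, normalized to 57 uM ketoconazole as full inhibition.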
# [6] = molecular target: Cytochrome P450 3A4 (Homo sapiens) (UniProt P08684); test: qHTS Assay for Activators of Cytochrome P450 3A4 (AID 885); conditions: recombinant CYP3A4, Luciferin-PPXE luminescence, 60 min; series mostly up to 57.1 µM; note: nearly all actives have a fitted effect of over 65% in size; note: potency is the fitted concentration of half-maximal effect
# Method in brief: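 Signal was normalized against complete inhibition by 57 uM ketoconazole. The reaction used 20nM CYP3A4 with 25uM Luciferin-PPXE, 10-min compound preincubation and a 60-min NADPH-supported step at RT.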
# [7] = molecular target: Cytochrome P450 2D6 (Homo sapiens) (UniProt P10635); test: qHTS Assay for Inhibitors and Substrates of Cytochrome P450 2D6 (AID 891); conditions: recombinant CYP2D6, luciferin-ME EGE luminescence; series mostly up to 11.4 µM; note: nearly all actives have a fitted effect of over 60% in size; note: potency is the fitted concentration of half-maximal effect;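 for activity change, negative = inhibition: luciferin methyl ether substrate demethylated by CYP2D6 with NADPH regeneration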
# Chain of Cytochrome P450 2D6 (Homo sapiens) (P10635 whole entry, looked up): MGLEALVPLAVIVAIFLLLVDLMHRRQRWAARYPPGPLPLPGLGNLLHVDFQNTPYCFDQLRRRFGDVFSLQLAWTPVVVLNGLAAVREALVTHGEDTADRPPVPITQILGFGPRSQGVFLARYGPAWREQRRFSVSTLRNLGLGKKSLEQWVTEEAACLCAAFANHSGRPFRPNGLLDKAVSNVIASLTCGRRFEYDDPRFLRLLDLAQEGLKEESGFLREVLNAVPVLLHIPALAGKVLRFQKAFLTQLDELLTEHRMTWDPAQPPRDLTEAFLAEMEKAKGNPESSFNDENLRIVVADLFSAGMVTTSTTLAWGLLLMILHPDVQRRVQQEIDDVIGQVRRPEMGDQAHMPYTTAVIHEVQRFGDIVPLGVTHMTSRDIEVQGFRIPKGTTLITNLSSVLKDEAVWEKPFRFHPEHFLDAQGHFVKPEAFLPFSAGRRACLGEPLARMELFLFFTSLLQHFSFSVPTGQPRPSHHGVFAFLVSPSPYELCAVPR
# Method in brief: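 Human CYP2D6 (5 nM) with 30 uM Luciferin-ME EGE (at Km) in 100 mM KPO4, compound preincubated 10 min, then NADPH regeneration system for 60 min at room temperature. Luciferin read by luminescence; normalized to 1.43 uM quinidine.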
# [8] = molecular target: Cytochrome P450 2C9 (Homo sapiens) (UniProt P11712); test: qHTS Assay for Inhibitors and Substrates of Cytochrome P450 2C9 (AID 883); conditions: recombinant CYP2C9, luciferin-H luminescence, 60 min; series mostly up to 57.1 µM; note: nearly all actives have a fitted effect of over 60% in size; note: potency is the fitted concentration of half-maximal effect
# Chain of Cytochrome P450 2C9 (Homo sapiens) (P11712 whole entry, looked up): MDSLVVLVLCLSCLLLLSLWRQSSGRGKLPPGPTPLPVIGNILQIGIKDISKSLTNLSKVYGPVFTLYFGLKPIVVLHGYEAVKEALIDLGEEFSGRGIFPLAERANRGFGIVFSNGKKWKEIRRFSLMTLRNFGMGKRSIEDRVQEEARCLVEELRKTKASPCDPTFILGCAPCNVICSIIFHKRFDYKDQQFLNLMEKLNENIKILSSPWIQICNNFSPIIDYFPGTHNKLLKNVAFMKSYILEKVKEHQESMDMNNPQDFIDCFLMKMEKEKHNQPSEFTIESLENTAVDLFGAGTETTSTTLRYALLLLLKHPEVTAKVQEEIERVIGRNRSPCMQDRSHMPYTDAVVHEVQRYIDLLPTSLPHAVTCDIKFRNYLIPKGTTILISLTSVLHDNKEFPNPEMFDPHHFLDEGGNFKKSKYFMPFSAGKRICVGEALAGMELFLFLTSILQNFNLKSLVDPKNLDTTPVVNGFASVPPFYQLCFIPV
# Method in brief: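 Signal: luciferase luminescence reporting luciferin produced by CYP2C9. Conditions: 10nM enzyme, Luciferin-H 100uM at KM, 25mM KPO4, 37C, 60 min NADPH-driven reaction. Reference: 57uM sulphaphenazole as 100% inhibition.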
# [9] = molecular target: Guanine nucleotide-binding protein G(i) subunit alpha-1 (Homo sapiens) (UniProt P63096); test: qHTS Assay for Inhibitors of RGS12 GoLoco Motif Activity (Green Fluorophore) (AID 879); conditions: Galphai1/FITC-RGS12 GoLoco peptide, fluorescence polarization; series mostly up to 57.1 µM;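 note: negative values mean loss of peptide binding seen as reduced polarization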
# Chain of Guanine nucleotide-binding protein G(i) subunit alpha-1 (Homo sapiens) (P63096 whole entry, looked up): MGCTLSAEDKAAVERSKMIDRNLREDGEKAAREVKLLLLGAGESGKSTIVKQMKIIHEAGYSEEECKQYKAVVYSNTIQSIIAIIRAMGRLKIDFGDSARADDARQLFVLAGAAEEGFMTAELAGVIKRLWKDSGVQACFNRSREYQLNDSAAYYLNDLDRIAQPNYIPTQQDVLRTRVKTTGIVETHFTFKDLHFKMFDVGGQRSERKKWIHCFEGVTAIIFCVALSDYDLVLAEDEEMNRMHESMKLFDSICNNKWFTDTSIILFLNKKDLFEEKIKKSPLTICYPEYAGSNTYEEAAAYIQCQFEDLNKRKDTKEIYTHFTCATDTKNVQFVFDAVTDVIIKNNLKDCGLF
# Method in brief: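 Fluorescence polarization assay: 50 nM Gαi1 with 10 nM FITC-labeled RGS12 GoLoco peptide in 10 mM Tris pH 7.5, 150 mM NaCl, 0.1 mM GDP, 0.05% NP40, 10 min at room temperature with compound.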
# [10] = molecular target: Cytochrome P450 2C19 (Homo sapiens) (UniProt P33261); test: qHTS Assay for Inhibitors and Substrates of Cytochrome P450 2C19 (AID 899); conditions: recombinant CYP2C19, luciferin-H EGE luminescence; note: potency is the fitted concentration of half-maximal effect; nearly all actives have a fitted effect of over 60% in size
# Chain of Cytochrome P450 2C19 (Homo sapiens) (P33261 whole entry, looked up): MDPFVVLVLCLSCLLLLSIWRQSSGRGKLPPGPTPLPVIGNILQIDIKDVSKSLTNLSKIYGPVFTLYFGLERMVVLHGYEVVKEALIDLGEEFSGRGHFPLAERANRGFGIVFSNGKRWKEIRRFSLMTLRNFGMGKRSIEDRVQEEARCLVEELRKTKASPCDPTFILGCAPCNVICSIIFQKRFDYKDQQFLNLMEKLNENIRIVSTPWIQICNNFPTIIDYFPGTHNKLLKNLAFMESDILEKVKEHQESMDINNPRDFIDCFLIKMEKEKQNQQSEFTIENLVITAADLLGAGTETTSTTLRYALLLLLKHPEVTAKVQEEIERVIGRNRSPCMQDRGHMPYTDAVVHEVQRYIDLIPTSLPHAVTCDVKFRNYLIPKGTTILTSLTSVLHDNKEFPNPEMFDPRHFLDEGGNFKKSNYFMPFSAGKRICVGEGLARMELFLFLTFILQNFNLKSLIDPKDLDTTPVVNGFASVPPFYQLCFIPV
# Method in brief: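 Signal comes from luciferase acting on luciferin released by CYP2C19-mediated hydroxylation of Luciferin-H EGE, 10uM (KM). Assay mix: 5nM enzyme, 50mM KPO4; 60 min at 37C with NADPH regeneration. Data normalized against 57uM ketoconazole.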
smiles,measurement,setting,value
COC(=O)c1ccccc1O,caspase-3 activation,[1],0.0886%
same,outcome,[2],inactive
same,outcome,[3],inactive
same,outcome,[4],inactive
same,Potency,[5],inactive
OCC(O)CO,caspase-3 activation,[1],3.75% and 1.59%
same,outcome,[2],inactive
same,outcome,[3],inactive
same,outcome,[4],inactive
same,Potency,[5],inactive
OB(O)O,caspase-3 activation,[1],-1.81%
same,outcome,[2],inactive
same,outcome,[3],inactive
same,outcome,[4],inactive
same,Potency,[5],inactive
CC1=CCC2CC1C2(C)C (stereo unspecified),caspase-3 activation,[1],0.916%
same,outcome,[2],inactive
same,outcome,[3],inactive
same,outcome,[4],inactive
same,Potency,[5],inactive
Oc1cccc(O)c1O,caspase-3 activation,[1],1.35%
same,outcome,[2],inactive
same,outcome,[3],inactive
same,outcome,[4],inactive
same,Potency,[5],inactive
Cc1ncc[nH]1,caspase-3 activation,[1],-0.913%
same,outcome,[2],inactive
same,outcome,[3],inactive
same,outcome,[4],inactive
same,Potency,[5],inactive
OC[C@H]1O[C@@H]2O[C@H]3[C@H](O)[C@@H](O)[C@@H](O[C@H]4[C@H](O)[C@@H](O)[C@@H](O[C@H]5[C@H](O)[C@@H](O)[C@@H](O[C@H]6[C@H](O)[C@@H](O)[C@@H](O[C@H]7[C@H](O)[C@@H](O)[C@@H](O[C@H]1[C@H](O)[C@H]2O)O[C@@H]7CO)O[C@@H]6CO)O[C@@H]5CO)O[C@@H]4CO)O[C@@H]3CO,caspase-3 activation,[1],0.542%
same,outcome,[2],inactive
same,outcome,[3],inactive
same,outcome,[4],inactive
same,Potency,[5],inactive
[O-][N+](=Nc1ccccc1)c1ccccc1,caspase-3 activation,[1],0.871%
same,outcome,[2],inactive
same,outcome,[3],inactive
same,outcome,[4],inactive
same,Potency,[5],inactive
O=P(O)(O)O,caspase-3 activation,[1],-0.448%
same,outcome,[2],inactive
same,outcome,[3],inactive
same,outcome,[4],inactive
same,Potency,[5],inactive
CCOC(C)OCC,caspase-3 activation,[1],0.677%
same,outcome,[2],inactive
same,outcome,[3],inactive
same,outcome,[4],inactive
same,Potency,[5],inactive
CC/C=C\C/C=C\C/C=C\CCCCCCCC(=O)O,caspase-3 activation,[1],0.606%
same,outcome,[2],inactive
same,outcome,[3],inactive
same,outcome,[4],inactive
same,Potency,[5],15.8 µM (active)
same,Potency,[6],inactive
CCCc1nc(C(C)(C)O)c(C(=O)OCc2oc(=O)oc2C)n1Cc1ccc(-c2ccccc2-c2nn[nH]n2)cc1,Potency,[6],inactive
CCCOc1cc(N)ccc1C(=O)OCCN(CC)CC,Potency,[7],2 µM (active)
CC(C)(C)CC(C)(C)c1ccc(OCCO)cc1,caspase-3 activation,[1],5.17%
same,outcome,[2],inactive
same,outcome,[3],inactive
same,outcome,[4],inactive
same,Potency,[6],inactive
COc1cc(S(C)=O)ccc1-c1nc2ncccc2[nH]1 (stereo unspecified),Potency,[5],inactive
CC(C)c1nc(N(C)S(C)(=O)=O)nc(-c2ccc(F)cc2)c1/C=C/C(O)CC(O)CC(=O)O (stereo unspecified),Potency,[6],inactive
CC1CCC(NC(=O)N(CCCl)N=O)CC1 (stereo unspecified),Potency,[5],inactive
NCC(O)CC(=O)O (stereo unspecified),Potency,[5],inactive
O=C(O)Cc1cc(I)c(Oc2ccc(O)c(I)c2)c(I)c1,Potency,[8],5.01 µM (active)
O=C(CCCCCCCCCCCCC1CCCC1)Nc1ccc(S(=O)(=O)c2ccc(NC(=O)CCCCCCCCCCCCC3CCCC3)cc2)cc1,Potency,[6],inactive
Cc1cc(C)c(NC(=O)C[C@H](CC(=O)O)c2cccc3ccccc23)c(C(=O)N2CCC3(CCCC3)CC2)c1,outcome,[9],inactive
same,Potency,[6],inactive
CC(=O)Oc1cccc2c1C(=O)c1c(OC(C)=O)cc(C(=O)O)cc1C2=O,Potency,[5],inactive
O=C(O)[C@H]1C(=CCO)O[C@H]2CC(=O)N12,Potency,[5],inactive
O=C(O)Cc1nn(Cc2ccc(Br)cc2F)c(=O)c2ccccc12,Potency,[8],inactive
C=C1C(CCl)(CCl)C2(Cl)C(Cl)C(Cl)C1(Cl)C2(Cl)Cl (stereo unspecified),caspase-3 activation,[1],252% (active)
same,outcome,[3],inactive
same,Potency,[5],5.01 µM (active)
same,Potency,[6],inactive
CC(=O)Oc1cccc(C(=O)O)c1OC(C)=O,Potency,[5],inactive
Cc1c(O)c(=O)ccn1C,"activity change, negative = inhibition",[5],-11.6% [at 11.4 µM]
same,Potency,[7],inactive
CC1CCCC(C)N1NC(=O)c1ccc(Cl)c(S(N)(=O)=O)c1 (stereo unspecified),Potency,[5],inactive
Nc1ccc(N=Nc2ccccc2)c(N)n1,caspase-3 activation,[1],-7.28%
same,outcome,[2],inactive
same,outcome,[4],inactive
same,Potency,[6],inactive
N#Cc1ccc2c(c1)N(CCCN1CCC(O)CC1)c1ccccc1S2,Potency,[5],inactive
C[C@@](Cc1ccc(O)c(O)c1)(NN)C(=O)O,outcome,[9],inactive
same,Potency,[6],inactive
CC(=O)[C@H]1CC[C@H]2[C@@H]3C=CC4=CC(=O)CC[C@@]4(C)[C@H]3CC[C@]12C,Potency,[5],inactive
same,Potency,[6],7.94 µM (active)
O=C1c2ccccc2C(=O)c2c1ccc(O)c2O,Potency,[6],inactive
CCCCC[C@H](O)/C=C/[C@H]1[C@H](O)CC(=O)[C@@H]1C/C=C\CCCC(=O)O,Potency,[5],inactive
CC(=O)N=c1sc(S(N)(=O)=O)nn1C,Potency,[5],inactive
Cc1cc(-c2ccc(N=Nc3ccc4c(S(=O)(=O)O)cc(S(=O)(=O)O)c(N)c4c3O)c(C)c2)ccc1N=Nc1ccc2c(S(=O)(=O)O)cc(S(=O)(=O)O)c(N)c2c1O,Potency,[8],7.94 µM (active)
same,Potency,[5],15.8 µM (active)
same,Potency,[6],inactive
same,Potency,[7],15.8 µM (active)
same,Potency,[10],0.199 µM (active)
O=C(O)[C@H]1CN(C/C=C/P(=O)(O)O)CCN1,Potency,[5],inactive
CC(=O)Nc1ccc(OC(=O)c2ccccc2O)cc1,Potency,[5],inactive
Cc1cccc(C)c1NC(=O)C1CCCCN1C (stereo unspecified),Potency,[6],inactive
C/C=C/C=C/C(=O)O,caspase-3 activation,[1],-0.294%
same,outcome,[2],inactive
same,outcome,[3],inactive
same,outcome,[4],inactive
same,Potency,[5],inactive
CN1CCc2c(c3ccccc3n2Cc2ccccc2)C1,Potency,[7],3.16 µM (active)
C=CC(C)(O)CC/C=C(\C)CCC=C(C)C (stereo unspecified),Potency,[5],inactive
CCSc1ccc2c(c1)N(CCCN1CCN(C)CC1)c1ccccc1S2,Potency,[6],inactive
same,Potency,[7],2.51 µM (active)
